Results filed as inconclusive are left out. Activity calls are given as the source filed them. How the source made its calls: active means hit-call score of the fitted dose curve at least 0.9, where 1 is the maximum; inconclusive means response in the unintended direction; inactive means score below 0.9.
Columns and labels:
[1] = ATG_XTT_Cytotoxicity: Cytotoxicity Assessment in the Attagene TRANS-FACTORIAL HepG2 Assay (AID 2283584);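 on AC50: cells exposed to compound for 24 h before reading; active means loss of viability signal versus DMSO baseline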
Method in brief: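 HepG2 human liver cells, transiently transfected with multiple GAL4-UAS reporter units, were dosed and read at 24 h by XTT as cell number. Loss of signal was fitted relative to DMSO negative control baseline.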

[2] = TOX21_p53_BLA_p2_viability: Viability Assessment in the Tox21 HCT-116 p53 Agonism Beta-lactamase Assay, Phase 2 (AID 2283591);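 further: compound exposure lasted 16 h at 37 °C; actives lower the ATP signal meaning cytotoxicity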
Method in brief: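 HCT-116 p53-bla cells (4000/well) rested 5 h at 37C, then received compounds in DMSO (217-fold dilution) for 16 h at 37C, 5% CO2. After the CCF4 read, CellTiter-Glo was added; ATP luminescence was read after 30 min at room temperature.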

[3] = molecular target: Cellular tumor antigen p53 (Homo sapiens) (UniProt P04637); assay: TOX21_p53_BLA_p2_ratio: Tox21 HCT-116 p53 Agonism Beta-lactamase Assay, Ratio, Phase 2 (AID 2283592)
Method in brief: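 Ratio endpoint: beta-lactamase cleavage of CCF4-AM, blue (460 nm) over green (530 nm). HCT116 reporter line; 16 h treatment, 37C; substrate 2 h RT.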

[4] = TOX21_p53_BLA_p3_viability: Viability Assessment in the Tox21 HCT-116 p53 Agonism Beta-lactamase Assay, Phase 3 (AID 2283593);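 further: cells exposed to compound for 16 h before reading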
Method in brief: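 HCT-116 cells (4000/well) rested 5 h at 37C, then got DMSO compounds by pin tool (217-fold dilution) for 16 h at 37C, 5% CO2. After the bla read, CellTiter-Glo was added and luminescence read at 30 min, room temperature.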

[5] = TOX21_p53_BLA_p4_viability: Viability Assessment in the Tox21 HCT-116 p53 Agonism Beta-lactamase Assay, Phase 4 (AID 2283597);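 further: hits lower the luminescence signal meaning cytotoxicity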
Method in brief: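 Cytotoxicity was inferred from loss of CellTiter-Glo luminescence. HCT116 cells had been dosed with compounds after 5 h plating, incubated 16 h at 37C and 5% CO2, and exposed to the CCF4-AM substrate for 2 h.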

[6] = molecular target: Cellular tumor antigen p53 (Homo sapiens) (UniProt P04637); assay: TOX21_p53_BLA_p5_ratio: Tox21 HCT-116 p53 Agonism Beta-lactamase Assay, Ratio, Phase 5 (AID 2283599)
Method in brief: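 HCT-116 cells carrying a p53-inducible beta-lactamase reporter were seeded at 4000 cells/well and dosed after 5 h with compound in DMSO (217-fold dilution). After 16 h at 37C, CCF4-AM substrate was added for 2 h, and the 460/530 nm emission ratio was scored as gain-of-signal versus DMSO.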

[7] = TOX21_p53_BLA_p5_viability: Viability Assessment in the Tox21 HCT-116 p53 Agonism Beta-lactamase Assay, Phase 5 (AID 2283600)
Method in brief: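 Luciferase-coupled ATP quantitation of cells treated for 16 h (37C, 5% CO2) with test chemicals delivered in DMSO via a 217-fold dilution; 4000 cells/well; reagent incubated 30 min at room temperature before luminescence reading.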

[8] = molecular target: Cellular tumor antigen p53 (Homo sapiens) (UniProt P04637); assay: TOX21_p53_BLA_p4_ratio: Tox21 HCT-116 p53 Agonism Beta-lactamase Assay, Ratio, Phase 4 (AID 2283601)
Method in brief: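 HCT116 cells carrying an inducible beta-lactamase reporter were plated at 4000 cells/well, rested 5 h, then exposed to compounds in DMSO (217-fold dilution) for 16 h at 37C. CCF4-AM substrate was loaded 2 h at room temperature; 460/530 nm emission ratio scored gain-of-signal versus DMSO.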

[9] = molecular target: Cellular tumor antigen p53 (Homo sapiens) (UniProt P04637); assay: TOX21_p53_BLA_p3_ratio: Tox21 HCT-116 p53 Agonism Beta-lactamase Assay, Ratio, Phase 3 (AID 2283596)
Method in brief: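 Cells were seeded at 4000/well, rested 5 h at 37C, then dosed with DMSO compound solutions (217-fold dilution) for 16 h. CCF4-AM substrate was loaded for 2 h at room temperature, and the 460/530 nm emission ratio was fitted for gain of signal versus DMSO.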

Cellular tumor antigen p53 (Homo sapiens), sequence (P04637 whole entry, looked up): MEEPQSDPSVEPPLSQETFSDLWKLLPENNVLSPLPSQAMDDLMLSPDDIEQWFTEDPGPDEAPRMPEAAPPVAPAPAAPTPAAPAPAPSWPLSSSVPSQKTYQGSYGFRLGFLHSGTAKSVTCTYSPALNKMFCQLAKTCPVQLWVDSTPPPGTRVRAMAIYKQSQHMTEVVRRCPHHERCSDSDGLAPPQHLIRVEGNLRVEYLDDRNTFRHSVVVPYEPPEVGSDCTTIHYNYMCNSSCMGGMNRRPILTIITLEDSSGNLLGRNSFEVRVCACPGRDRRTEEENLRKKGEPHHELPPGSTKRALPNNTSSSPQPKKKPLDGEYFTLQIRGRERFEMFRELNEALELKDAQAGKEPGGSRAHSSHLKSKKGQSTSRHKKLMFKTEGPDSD

SMILES	outcome [1]	outcome [2]	outcome [3]	outcome [4]	outcome [5]	outcome [6]	outcome [7]	outcome [8]	outcome [9]	AC50 [1]
CN(C)CCOCCN(C)C	inactive	inactive	inactive	inactive	inactive	inactive	inactive	inactive		
CCCCCCCCCCCCCCCCCC(=O)OCC(CC)CCCC (stereo unspecified)	inactive	inactive	inactive	inactive	inactive	inactive		inactive		
O=C=NC1CCC(CC2CCC(N=C=O)CC2)CC1 (stereo unspecified)	inactive	inactive	inactive		inactive		inactive	inactive	inactive	
CC(C)C(C)(C)C(C)(C)C(C)(C)S	inactive	inactive	inactive	inactive	inactive	inactive	inactive	inactive		
CN(CCOc1ccc(CC2SC(=O)NC2=O)cc1)c1ccccn1 (stereo unspecified)	inactive	inactive	inactive		inactive	inactive		inactive	inactive	
O=C[C@@H](O)[C@H](O)[C@H](O)CO	inactive	inactive	inactive	inactive			inactive	inactive		
C#C[C@]1(O)CC[C@H]2[C@@H]3CCC4=Cc5oncc5C[C@]4(C)[C@H]3CC[C@@]21C		inactive	inactive	inactive	inactive	inactive	inactive	inactive		151 µM (active)
O=P(c1ccccc1)(c1ccccc1)c1ccccc1	inactive	inactive	inactive	inactive	inactive		inactive			
C=C(C)[C@@H]1CC[C@@H](C)C[C@@H]1O	inactive	inactive	inactive		inactive	inactive	inactive	inactive	inactive	
CCCC1CCC(=O)O1 (stereo unspecified)	inactive	inactive	inactive		inactive			inactive	inactive	

From PubChem BioAssay (EPA / NIEHS)
